In ChEMBL document CHEMBL3988442, “University of Dundee, Small-Polar-MMV Screening Library” (2021):
Screen size: about 67,000 compounds; about 300 (0.45%) showed an effect of 50% or more. The list comes from a sample in which strong results are over-represented; it also holds similar structures and randomly drawn compounds.

target: Polyketide synthase Pks13 (Mycobacterium tuberculosis (strain ATCC 25618 / H37Rv)) (UniProt I6X8D2); assay: Mycobacterium tuberculosis Polyketide synthase 13 Thioesterase (PKS13); assay type: functional; parameters: scale not given: in the data most compounds retested in dose-response had high values; settings: 30 µM
Sequence (I6X8D2 whole entry): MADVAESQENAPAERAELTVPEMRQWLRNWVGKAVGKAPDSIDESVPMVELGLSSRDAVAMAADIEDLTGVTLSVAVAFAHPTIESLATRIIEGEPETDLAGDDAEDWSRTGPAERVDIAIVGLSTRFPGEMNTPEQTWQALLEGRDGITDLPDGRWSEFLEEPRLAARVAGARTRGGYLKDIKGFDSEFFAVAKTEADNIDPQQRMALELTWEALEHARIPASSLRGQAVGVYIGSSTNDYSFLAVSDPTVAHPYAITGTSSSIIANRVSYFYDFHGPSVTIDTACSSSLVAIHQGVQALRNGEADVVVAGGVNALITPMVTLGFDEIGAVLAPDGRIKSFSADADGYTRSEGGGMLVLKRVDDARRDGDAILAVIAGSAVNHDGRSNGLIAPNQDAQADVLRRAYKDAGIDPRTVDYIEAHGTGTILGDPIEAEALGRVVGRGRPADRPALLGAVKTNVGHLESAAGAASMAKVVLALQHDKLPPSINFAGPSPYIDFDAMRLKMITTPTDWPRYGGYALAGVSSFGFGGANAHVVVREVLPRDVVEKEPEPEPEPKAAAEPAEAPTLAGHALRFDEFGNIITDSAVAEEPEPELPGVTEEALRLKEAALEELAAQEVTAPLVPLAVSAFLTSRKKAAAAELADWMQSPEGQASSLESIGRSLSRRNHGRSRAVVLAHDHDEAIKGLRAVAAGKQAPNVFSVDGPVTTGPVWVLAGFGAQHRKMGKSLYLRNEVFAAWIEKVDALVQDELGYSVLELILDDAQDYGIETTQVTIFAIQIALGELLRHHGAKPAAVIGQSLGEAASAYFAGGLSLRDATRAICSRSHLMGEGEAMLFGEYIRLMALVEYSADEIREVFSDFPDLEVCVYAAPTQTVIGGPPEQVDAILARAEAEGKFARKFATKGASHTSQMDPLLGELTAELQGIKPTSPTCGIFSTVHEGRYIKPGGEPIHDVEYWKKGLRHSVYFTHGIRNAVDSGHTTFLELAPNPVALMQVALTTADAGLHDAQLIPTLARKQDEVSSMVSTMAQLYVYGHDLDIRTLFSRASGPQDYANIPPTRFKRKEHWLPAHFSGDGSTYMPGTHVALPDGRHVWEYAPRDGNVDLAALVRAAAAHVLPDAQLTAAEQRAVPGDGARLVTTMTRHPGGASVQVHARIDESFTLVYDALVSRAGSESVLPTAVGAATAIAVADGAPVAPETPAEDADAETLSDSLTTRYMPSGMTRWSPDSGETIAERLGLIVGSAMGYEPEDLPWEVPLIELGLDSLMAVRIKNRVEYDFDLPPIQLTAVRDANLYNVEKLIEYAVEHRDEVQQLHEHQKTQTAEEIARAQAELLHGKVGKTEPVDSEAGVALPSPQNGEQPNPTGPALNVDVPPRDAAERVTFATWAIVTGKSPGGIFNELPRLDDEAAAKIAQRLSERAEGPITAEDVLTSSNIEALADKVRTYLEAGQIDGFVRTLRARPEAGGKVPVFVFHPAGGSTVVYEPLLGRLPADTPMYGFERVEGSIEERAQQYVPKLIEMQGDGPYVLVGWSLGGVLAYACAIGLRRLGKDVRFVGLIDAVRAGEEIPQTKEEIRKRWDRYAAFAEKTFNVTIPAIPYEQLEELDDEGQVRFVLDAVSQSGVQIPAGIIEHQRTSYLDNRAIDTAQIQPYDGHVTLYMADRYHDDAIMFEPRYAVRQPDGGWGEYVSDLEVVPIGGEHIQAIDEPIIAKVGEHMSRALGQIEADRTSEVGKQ

| SMILES | Percent Effect |
| --- | --- |
| Cc1ccc(N2C[C@H]3CCC[C@@]3(COc3cccnc3)C2)nn1 | -28.6% |
| CS(=O)(=O)N1CCCC1c1cccc(Cc2ccccc2F)n1 (stereo not drawn) | 51.8% |
| COCCN1CCc2cc(C(=O)NCC3CC3)c(NC(C)C)nc2CC1 | 68.2% |
| O=C(O)c1c(-c2cncnc2)ncc2c1CCN(CC1CCOC1)C2 (stereo not drawn) | -5.14% |
| Cc1ccoc1C(=O)N1C[C@@H]2COC[C@]2(CNS(C)(=O)=O)C1 | -15.4% |
| Cc1ccc(N2CC[C@H]3OCC[C@@]3(C(=O)N3CCCO3)C2)nn1 | -34% |
| Cc1ccc(C(=O)NC(C)CN2CCCC2=O)c(=O)[nH]1 (stereo not drawn) | -2.59% |
| c1cc(CN2CC[C@H]3CO[C@H](CN4CCOCC4)[C@H]3C2)cs1 | -3.35% |
| O=C([C@H]1C[C@H]2OCC[C@H]2N(Cc2ccccn2)C1)N1CCCCO1 | -14.6% |
| COc1cnc(N2CCN(C)CC2)nc1-c1ccnn1C | 68% |
| Cc1csc(CNc2nc3c(s2)c(C)nn3C)n1 | 24% |
| CC(C)(C)c1cc(NC(=O)CN2CCC(N3CCNC3=O)CC2)on1 | 80.9% |
| CCc1nnc(Nc2cccc(C3CCN(C(=O)CO)CC3)n2)s1 | 4.46% |
| CCCN1CCN(C(=O)c2cnccn2)[C@H]2CS(=O)(=O)C[C@H]21 | -4.16% |
| O=C([C@H]1CC[C@@H]2[C@@H](CCN2c2ncccn2)O1)N1CCCCO1 | 4.55% |
| CNC(=O)N1CCc2cc(C(=O)N(C)C)c(NCC3CC3)nc2CC1 | 4.02% |
| O=c1c(NCCCO)c(N2CCN(c3ccccc3)CC2)c1=O | 4.71% |
| Cn1cncc1-c1nnc([C@H]2CCN(CC(C)(C)C)C2)o1 | 25.7% |
| Cn1cc(CN2C[C@H](Oc3ncccc3F)[C@H]3OCCC[C@H]32)cn1 | 4.64% |
| CN(C)C(=O)N1CCN(CCCc2ccccc2)[C@H]2CS(=O)(=O)C[C@H]21 | -15% |
| Cn1cc(CN2CCO[C@@H]3CN(C4CCCC4)C[C@@H]3C2)cn1 | -3.52% |
| O=C(c1ccccc1)C1CCN(c2cncc(-n3cccn3)n2)CC1 | 75.5% |

| SMILES | Percent Effect |
| --- | --- |
| COc1ccccc1-c1ccnc2nc(N3CCCCC3)[nH]c(=O)c12 | 71.7% |
| CCC1(C)Cc2ccccc2-c2nc(NCCCO)nc(O)c21 (stereo not drawn) | 37.9% |
| OCCCN1CCCC1c1nc(Cc2ccc(F)cc2)no1 (stereo not drawn) | 11.8% |
| CCOC(=O)N1CCc2ccccc2C12CCNCC2 | 5.43% |
| CCCNC(=O)c1cc2c(nc1O)CCC(C)C2 (stereo not drawn) | -24.6% |
| Cc1nc(CN2C[C@H]3C[C@H](C(=O)NCC4CC4)N(C)[C@H]3C2)cs1 | 16.8% |
| O=C(COCc1ccccc1Cl)N1CCN(c2ccc(Br)cn2)CC1 | 63.1% |
| CCc1ccccc1CN1CCN(Cc2ncc[nH]2)[C@H]2CS(=O)(=O)C[C@H]21 | -16.6% |
| Cc1cc2nc(SCC(=O)N3CCCC3)n(C)c(=O)c2[nH]1 | -2.84% |
| Cn1ccc(C(=O)NCc2cccc(Cn3ccnc3)c2)cc1=O | -52% |
| Cc1cccc(CN2C[C@@H](NC(=O)C3CCC3)[C@H]3COC[C@H]32)n1 | -33.3% |
| O=C(Nc1ccccn1)C1CC(=O)N(Cc2ccccn2)C1 (stereo not drawn) | -26.6% |
| CCc1nc(C2CCCN2C(=O)c2nccnc2N)no1 (stereo not drawn) | 29.6% |
| Cc1n[nH]c(C)c1CNc1ccc(-c2nc(C3CC3)no2)cn1 | 3.88% |
| COc1cccc(C(=O)N2CCc3c(nc(N)[nH]c3=O)C2)c1OC | -13.9% |
| Cc1csc2ncc(-c3ccnc(N4CCC[C@@H]4CO)n3)c(=O)n12 | 27.3% |
| CCN(CC)c1nc2sc(C(=O)NC(C)(C)C(=O)OC)cc2s1 | 39.6% |
| Cc1nnc([C@@H]2CC[C@@H]3[C@@H](CCN3S(=O)(=O)c3cccnc3)O2)o1 | -18.5% |
| CC(=O)N1CCCC(c2ccc(Br)cn2)C1 (stereo not drawn) | -6.19% |
| Cc1cccc(CN2CC[C@H]3OCC[C@@]3(C(=O)N3CCCO3)C2)n1 | 8.33% |
| NC(=O)N1CC[C@@H]2O[C@H](COCC(=O)N3CCCC3)CC[C@@H]21 | 9.98% |
| O=C1CO[C@H]2CN(C3CCOCC3)C[C@H]2N1Cc1ccc(F)cc1 | 18.6% |

| SMILES | Percent Effect |
| --- | --- |
| O=C(COCC1CC[C@H]2[C@H](CCN2c2ncccn2)O1)N1CCCC1 (stereo partly drawn) | 9.91% |
| N[C@@H]1c2ccccc2C2(CCN(C(=O)c3ccccc3O)CC2)[C@H]1O | 1.94% |
| CN(Cc1ccc(N2CCOCC2)cc1)Cc1noc(C(C)(C)C)n1 | 21.8% |
| CC1(C(=O)NCc2cccnc2Oc2ccc(F)cc2F)CCCNC1 (stereo not drawn) | -16.5% |
| Cc1cc(CNC(=O)c2cnoc2C)c(C)o1 | 10.7% |
| COc1ccccc1N1CCC(CNS(=O)(=O)c2c(C)nn(C)c2C)C1 (stereo not drawn) | 0.665% |
| O=C1CN([C@@H]2CC[C@@H](NS(=O)(=O)c3ccccc3)[C@H]2O)CCN1 | 0.207% |
| Fc1cnc(N2CC[C@@H](N3CCOCC3)[C@@H]2Cc2ccccc2)nc1 | -4.97% |
| O=C(Cc1cccc(F)c1)N1CCc2ncnc(NC3CC3)c2CC1 | 121% |
| Cn1nccc1CCC(=O)N1CCC(c2cnccn2)CC1 | -6.75% |
| O=C(C[C@H]1[C@H]2CN(c3ncccn3)C[C@@H]12)Nc1cccnc1 | -4.86% |
| CCOCCCNC(=O)c1cn(C(C)(C)C)c2ncccc12 | 60.2% |
| O=C1CC(c2ccccc2)c2sc(C(=O)O)c(-c3ccccc3)c2N1 (stereo not drawn) | -32% |
| Cc1noc(C)c1CCC(=O)NCC1(O)CCN(c2ccccn2)C1 (stereo not drawn) | 1.81% |
| OCC1(Cc2cccc(Cl)c2)CCCN(c2ncccn2)C1 (stereo not drawn) | 20.3% |
| c1ccc(CN2CCN3C[C@H](Oc4cccnc4)C[C@H]3C2)nc1 | -35.4% |
| CC(=O)N1C[C@@H](F)[C@@H](OCc2nc3ccc(C#N)cc3[nH]2)C1 | -28.7% |
| CCS(=O)(=O)N1C[C@@H](C(=O)NC(C)C)[C@@]2(Cc3ccccc3C(=O)N2)C1 | 9.59% |
| CN(C)C(=O)CO[C@H]1CN(Cc2ccsc2)[C@@H]2COC[C@H]12 | -4.76% |
| O=C1CC(NCc2cnc(N3CCCC3)nc2)CN1c1ccccc1 (stereo not drawn) | 65.7% |
| Cc1nnc(N2CC[C@H]3C[C@@H](C(=O)NC4CCCC4)O[C@H]3C2)s1 | -27.2% |
| O=C(c1ccco1)N1CCC(n2nc(-c3ccco3)ccc2=O)CC1 | 10.8% |

| SMILES | Percent Effect |
| --- | --- |
| CN(C)[C@H]1C[C@@H](Cc2cc(-c3ccc(F)cc3)on2)C1(C)C | -26.6% |
| COc1cc2nc(NCc3cc(C)on3)nc(N)c2cc1OC | 78.9% |
| CNC(=O)CN([C@H]1C[C@H]2CCOC[C@H]2C1)S(=O)(=O)c1ccccc1 | -2.79% |
| N#Cc1cccc(N2CCC(CO)(CCOc3ccccc3)CC2)n1 | 128% |
| CCOc1ccc(NS(=O)(=O)c2cc(C)c(C(=O)O)s2)c(C)c1 | -32.6% |
| CCn1ncc(-c2cc(C(F)F)n3nc(CCC(=O)O)nc3n2)c1C | 15.6% |
| c1ccc(N2CCOCC3(CCCN(c4nccs4)C3)C2)nc1 (stereo not drawn) | 66% |
| CSCCCN1C[C@H]2CC[C@@H]1CN(Cc1[nH]cnc1C)C2 | -11.9% |
| CCCN1CCN(C(=O)c2cc[nH]n2)[C@H]2CS(=O)(=O)C[C@H]21 | -8.12% |
| CCS(=O)(=O)N1C[C@H]2CN(c3cnn(C)c3)C(=O)[C@H]2C1 | -4.27% |
| Cc1ccc(Cl)cc1C(=O)N1CCC2(CC1)c1ccccc1[C@@H](N)[C@@H]2O | -27.1% |
| CCn1c(SCC(=O)N2CCCC2)nc2cc(C)[nH]c2c1=O | 54.6% |
| COCCN1C[C@@H]2CCCO[C@@H]2[C@H](N(C)Cc2ccco2)C1 | -24.6% |
| Cc1nnc([C@@H]2CC[C@@H]3[C@@H](CCN3Cc3ccccn3)O2)o1 | -21.9% |
| CCC[C@H]1CN(S(C)(=O)=O)C[C@@H]1NC(=O)Cc1ccc(OC)cc1 | -10.8% |
| Cn1cc(CN2CC[C@@H]3[C@@H]2CCN3Cc2ccc3c(c2)OCO3)cn1 | -41.2% |
| O=C(c1ccco1)N1CCO[C@@H]2CN(c3ccccc3)CC[C@@H]2C1 | -28.4% |
| O=C(Nc1ccccc1)N1C[C@@H]2OCCN(C(=O)c3ccco3)[C@@H]2C1 | -42.5% |
| CC1(C(=O)NCc2cccnc2Oc2ccc(F)c(F)c2)CCCNC1 (stereo not drawn) | 63.7% |
| COCC1CCN(C(=O)c2cc(-c3ccco3)nc3c(Cl)cccc23)C1 (stereo not drawn) | 66.3% |
| O=C([C@@H]1COC[C@H]2CN(C3CCOCC3)C[C@H]21)N1CCCO1 | 35.9% |
| CN1CCN(C(=O)c2cnc3c(cnn3C3CCCC3)c2)CC1 | -58.3% |

| SMILES | Percent Effect |
| --- | --- |
| O=C1CC(NCc2cnc(C3CCCCC3)nc2)CN1c1ccccc1 (stereo not drawn) | -18% |
| CN(CC1CCCCC1)C(=O)c1ccc(-n2ncc(C#N)c2N)cc1 | 52.7% |
| CC(C)c1nccc([C@@H]2C[C@@H]3CCN(Cc4ccco4)C[C@H]3O2)n1 | -17.2% |
| Cc1cccc(OC2CCN(c3ncc(C#N)cc3Cl)CC2)n1 | 26.2% |
| Cn1cnc(-c2nc(C(=O)NCCN3CCOCC3)c3ccccn23)c1 | 141% |
| Cc1ncc2c(n1)CCN(CCCc1nc3ccccc3o1)C2 | 0.614% |
| Cc1ccc(N2CCO[C@H]3CN(Cc4ccc(F)cc4)C[C@H]32)nn1 | 4.79% |
| O=C(C1CC1)N1CCc2ccccc2C12CCNCC2 | 61.6% |
| CN(C)c1ccc(-c2nnc([C@H]3CCN(C4CCCCC4)C3)o2)cc1 | 58.9% |
| CN1CCCC[C@@H]2[C@H]1[C@@H](c1ccccc1)CCN2S(=O)(=O)N1CCCC1 | -11% |
| CC(C)CN1C[C@H]2C[C@H](C(=O)NC3CCC3)[C@@H](C1)O2 | 8.3% |
| O=C([C@H]1COC[C@H]2CN(C3CCCC3)C[C@H]21)N1CCCCO1 | -0.965% |
| CC(C)=CCN1CCN(C(=O)COc2ccccc2)[C@H]2CS(=O)(=O)C[C@H]21 | -8.58% |
| Cc1cc(C(=O)N2C[C@@H]3OCCN(CCN4CCCC4)[C@@H]3C2)c(C)o1 | -5.69% |
| CCOc1cc(C)ccc1NS(=O)(=O)c1cc(C)c(C(=O)O)s1 | -26.3% |
| Cc1ccoc1C(=O)N1C[C@@H]2[C@@H](C1)OCC(=O)N2Cc1cccnc1 | -9.46% |
| CCn1cc(-c2cc(-c3cc(CC(=O)O)cs3)nc(N)c2C#N)c(C)n1 | -51.8% |
| O=C(c1cccs1)N1C[C@@H]2OCCN(CC3CCCO3)[C@@H]2C1 (stereo partly drawn) | 8.57% |
| CN(C)C(=O)COCC1C[C@@H]2OCCN(Cc3ccco3)[C@H]2C1 (stereo partly drawn) | -27.3% |
| CCNc1ncc(C(=O)N2CCc3c(nc(C)nc3N(C)C)C2)cn1 | 50.1% |
